Screening results: PubChem BioAssay, National Center for Advancing Translational Sciences (NCATS)
In the library only some 9% were active in any assay of this set; here they are far more common.
HPGD inh – inhibitors of human 15-hydroxyprostaglandin dehydrogenase (HPGD); P15428; purified HPGD, NADH fluorescence kinetic, PGE2 substrate; Potency, µM, for inactives: top-dose activity change, negative = inhibition, most hits filed as inhibitors; actives 4.3% (n = 150,000); AID 894; note: potency is the fitted concentration of half-maximal effect
Target sequence (P15428 whole entry, looked up): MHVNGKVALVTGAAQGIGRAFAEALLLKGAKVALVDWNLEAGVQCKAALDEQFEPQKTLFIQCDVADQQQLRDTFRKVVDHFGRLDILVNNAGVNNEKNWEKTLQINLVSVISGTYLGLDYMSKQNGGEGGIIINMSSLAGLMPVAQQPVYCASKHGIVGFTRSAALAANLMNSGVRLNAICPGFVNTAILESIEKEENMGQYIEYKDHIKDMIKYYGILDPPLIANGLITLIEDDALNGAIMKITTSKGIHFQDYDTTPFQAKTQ
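NADH formation kinetics: reaction with 30 uM PGE2 and 1 mM NAD+ (final), 20 nM enzyme, Tris-HCl pH 8 with Tween 20, after 15 min compound preincubation at room temperature. Fluorescence change, last versus first of five reads.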
ALDH1A1 inh – blocks purified human ALDH1A1 activity. actives 7.3% (n = 220,000). P00352. Purified ALDH1A1, NADH fluorescence, propionaldehyde substrate. Potency, µM (highest dose often 75.3 µM), inactives show top-dose activity, negative = inhibition, actives largely listed as inhibitors;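 note: potency is the fitted concentration of half-maximal effect; plate controls were no enzyme wells and a reference inhibitor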
IMPase inh – membrane-permeable compound that blocks inositol monophosphatase. CHO-M1 cells, IP1 accumulation, HTRF TR-FRET ratio. 120,000 tested, under 10 active. P97697. inhibition (IP1 accumulation), % at 46.1 µM; active = well fitted curve in the direction sought with a large enough effect in the signal ratio, not every such curve was filed as active; inconclusive = small, poorly fitted or top-dose-only effect, or a change in a side signal; inactive = no such curve, though single readings can be large or run the other way; the % refers to the signal ratio;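 note: cells stimulated with carbachol in lithium chloride buffer; plate controls were DMSO basal wells for no effect and reference inhibitor wells for full effect; higher means more IMPase inhibition seen as more IP1 and lower FRET ratio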
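Elevated IP1 in lysates lowers TR-FRET signal (665/620 ratio and 620 channel reported). Cells were CHO-M1, given carbachol (50 uM as added) plus 50mM LiCl, pH 7.4, 30 min, 37C; compounds titrated up to 46 uM; AC50 by Hill equation.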
Starred values were filed as active, the others as inactive; ? = inconclusive; · = not tested or not shown; [ ] = dose if it differs, or a comment. Unless noted, calls come from the whole dose curve; as a rule, active = well fitted inhibition curve with a large enough effect (not every such curve was filed as active); inconclusive = small, poorly fitted or top-dose-only effect, or another doubt; inactive = no such curve, though single readings can be large or run the other way. Unless noted, % is set by controls: 0 for no effect and ±100 for the full control effect.

SMILES	HPGD inh	ALDH1A1 inh	IMPase inh
CCc1nn(CC(=O)Nc2ccc(Br)c(C)c2)c(=N)s1	·	11.2µM*	·
c1ccc(Cn2c(NCc3ccncc3)nc3ccccc32)cc1	·	25.1µM*	·
CCCCC(=O)Nc1ccccc1C(C)C	·	1.0%	·
CNC(=S)N1CCC(NC(=O)C(Cc2ccccc2)NC(C)=O)CC1 (stereo unspecified)	·	-0.2%	·
Cn1ncc(Br)c1C(=O)N/N=C/c1ccc(OS(=O)(=O)c2ccccc2)cc1	-7.6%	25.1µM*	?
O=C(Cc1ccccc1)Nc1sc2c(c1C(=O)Nc1ccccc1Cl)CCC2	·	·	-4.7
C=C1c2ccccc2O[C@H](C(=O)OCC)[C@@H]1CCC(C)C (tested in a mixture with another compound)	-10.9%	31.6µM*	·
OCCNC(=S)Nc1cccc(Cl)c1Cl	·	3.8%	·
O=C(NCc1ccccc1)c1cccc(COc2ccc3c(c2)CCC3)c1	-7.7%	2.2%	7.0
COc1ccc(-c2c(O)c3c(OC)c4c(cc3oc2=O)OC(C)(C)C=C4)cc1	-22.0%	?	·
Cc1ccc(S(=O)(=O)NCCCOC(=O)Nc2ccncc2)cc1	-6.3%	15.8µM*	-9.7
Cc1cc(C)cc(N2C(=O)CN(Cc3sccc3C)C2=S)c1	28.2µM*	0.4%	·
Cc1ccc(C(c2nnnn2CC2CCCO2)N2CCN(C(=O)c3ccco3)CC2)cc1 (stereo unspecified)	-2.5%	15.8µM*	1.4
Cc1csc(NC(=O)c2ccc(C)c([N+](=O)[O-])c2)n1	28.2µM*	?	·
CCN(CC)CCN(C(=O)CCOc1ccccc1)c1nc2ccc(F)cc2s1	·	4.1%	·
CCOC(=O)Cc1cc(=O)[nH]c(/N=C(\N)Nc2ccc(C)c(C)c2)n1	·	-0.9%	·
COc1ccc(OC)c(N=CC2=C(O)CC(C)(C)CC2=O)c1	-19.7%	12.6µM*	-3.6
COc1ccc(Oc2ncc3nc(-c4cccs4)c(=O)n(Cc4cccs4)c3n2)cc1	-21.8%	4.9%	·
CN1CCN(C(=O)C2(NC(=O)Nc3ccccc3Cl)CCCCC2)CC1	-4.3%	5.7%	14.9
COc1ccccc1CN(Cc1nc2ccccc2c(=O)[nH]1)S(=O)(=O)c1ccc2ccccc2c1	-15.4%	?	16.8
Cc1ccc(NC(=O)N2CCc3ccccc32)cc1	-8.6%	0.0%	-4.2
O=C(CN1CC[n+]2c(-c3cccs3)csc21)c1ccc(-c2ccccc2)cc1	·	8.1%	·
Cc1cc2n(n1)SC(Nc1ccccc1)N2 (stereo unspecified)	-15.4%	25.1µM*	-18.5
COc1ccc(/C=C/C(=O)OCC(=O)NC(=O)NC(C)(C)C)cc1	·	13.6%	·
O=C(Cn1c(O)c(/C=C2\C=Nc3ccccc32)sc1=O)N1CCOCC1	·	-2.8%	·
SMILES	HPGD inh	ALDH1A1 inh	IMPase inh
COc1ccc(OCC(=O)N2CCN(C(=O)c3cccc4ccccc34)CC2)cc1	-4.5%	?	0.7
CC12CCC(c3c(C(=O)O)nn(-c4ccccc4)c31)C2(C)C (stereo unspecified)	-6.3%	9.5%	-6.1
O=C(c1nn2c(C(F)(F)F)cc(-c3cccs3)nc2c1Br)N1CCCc2ccccc21	-10.8%	-3.1%	·
O=[N+]([O-])c1ccc(N2CCCCC2)nc1N1CCCCC1	·	0.316µM*	·
CCC(C)c1ccc(NC(=S)NCc2cccnc2)cc1 (stereo unspecified)	?	15.8µM*	-9.0
N/C(=N\OC(=O)CCCOc1ccccc1)c1cccc([N+](=O)[O-])c1	·	-1.2%	·
Cc1ccnc(NC(c2ccsc2)c2ccc3ccc(C)nc3c2O)c1 (stereo unspecified)	·	25.1µM*	·
O=C(c1cccc(Br)c1)N1CCCC1	17.8µM*	9.3%	-5.1
CC(=Nc1ccccc1)C1=C(O)CSC1=O	-17.7%	25.1µM*	6.0
Cc1cc(C)n(C(=O)Cn2nc([N+](=O)[O-])c(Br)c2C)n1	·	0.2%	·
CC(=O)Oc1ccccc1N(C(C)=O)S(=O)(=O)c1ccc(C)cc1	·	-3.6%	·
Cn1/c(=N/NC(=O)c2ccccc2Br)sc2ccccc21	·	6.7%	·
COc1ccc(-n2ncc3c(=O)n(CC(=O)N4CCCc5ccccc54)cnc32)cc1	?	?	7.7
Nc1nc(-c2ccccc2)nn1S(=O)(=O)c1ccccc1	·	1.9%	·
CCc1ccc(NC(=O)N(CCCN2CCOCC2)C(C)c2cc3cccc(OC)c3o2)cc1 (stereo unspecified)	-14.8%	?	15.0
